Rows were chosen to be rich in hits. Some 3.2% of all compounds tested hit in one or more screens of this group.
rCAG binder: molecules binding r(CAG) RNA repeats. hit rate 1.3% among 370,000. r(CAG) RNA repeat, TO-PRO-1 dye displacement fluorescence. inhibition, % at 3 µM;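 active = inhibition above the plate cutoff, the mean of all test compounds on that plate plus 3 SD, cut at about 35% in these data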;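 also: 0% = DMSO alone and 100% = 100 µM mitoxantrone as full dye displacement; higher means more dye released from RNA so lower well fluorescence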
bovine MsrA act: activators of bovine methionine sulfoxide reductase A; purified bovine MsrA, absorbance read-out; activation, % at 10.6 µM; hit rate 0.3% among 360,000; in the data active = activation above about 7.5%;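 also: 0% = vehicle and 100% = reference activator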
DSG3 Ab inh: human desmoglein-3 autoantibody binding inhibition; hit rate 0.48% among 310,000; AID 588358; DSG3-coupled beads, scFv-anti-DSG3-GFP binding, flow cytometry; hits give low values; binding (percent of control), % at 10 µM; P32926;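 active = binding more than 3 SD below its plate's average and above zero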;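 also: hits lower antibody fragment binding to DSG3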
DAGLB inh: diacylglycerol lipase beta (human) inhibition | hit rate 0.059% among 340,000 | HEK293T DAGLB membrane lysate, EnzChek fluorogenic substrate | inhibition, % at 5.17 µM; in the data active = inhibition above about 34%;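 also: 0% = enzyme with vehicle and 100% = wells lacking enzyme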
Target sequence (Q8NCG7 whole entry, looked up): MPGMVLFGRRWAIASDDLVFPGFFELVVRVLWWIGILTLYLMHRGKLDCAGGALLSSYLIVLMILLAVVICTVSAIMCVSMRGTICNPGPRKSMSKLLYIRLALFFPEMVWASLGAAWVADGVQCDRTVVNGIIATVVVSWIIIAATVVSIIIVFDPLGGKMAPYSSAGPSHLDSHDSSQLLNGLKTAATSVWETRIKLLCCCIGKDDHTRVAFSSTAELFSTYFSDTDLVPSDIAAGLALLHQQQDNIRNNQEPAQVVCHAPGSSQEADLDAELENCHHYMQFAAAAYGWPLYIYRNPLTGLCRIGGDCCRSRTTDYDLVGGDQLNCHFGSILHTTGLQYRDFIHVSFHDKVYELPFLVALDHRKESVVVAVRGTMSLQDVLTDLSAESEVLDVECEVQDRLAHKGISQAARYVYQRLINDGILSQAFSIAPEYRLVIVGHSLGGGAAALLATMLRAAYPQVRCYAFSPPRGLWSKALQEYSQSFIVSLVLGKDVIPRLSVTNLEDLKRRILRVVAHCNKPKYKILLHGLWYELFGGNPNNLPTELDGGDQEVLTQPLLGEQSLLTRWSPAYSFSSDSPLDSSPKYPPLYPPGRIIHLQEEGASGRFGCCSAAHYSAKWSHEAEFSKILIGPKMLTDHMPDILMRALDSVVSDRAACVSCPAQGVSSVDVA
NadD inh: inhibitors of Staphylococcus aureus NadD | purified NadD enzyme, colorimetric absorbance read-out | inhibition, % at 20 µM | hit rate 0.78% among 360,000 | AID 602399; in the data active = inhibition above about 26%
MsrA inhibitor: bovine MsrA inhibition; hit rate 0.75% among 360,000; purified bovine MsrA, absorbance read-out; inhibition, % at 15.5 µM; in the data active = inhibition above about 4.5%;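 also: 0% = vehicle wells with enzyme and 100% = reference inhibitor wells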
Numbers without * were called inactive; · = not tested or not shown; ! = not confirmed by another sample.

SMILES	rCAG binder	bovine MsrA act	DSG3 Ab inh	DAGLB inh	NadD inh	MsrA inhibitor
Cc1[nH]c2ccccc2c1/C=N/n1cnnc1	2	-2	109	-2	-6	2
COc1ccc(C[N+]2=C(N)NC3=C(C)Cn4c(=O)n(-c5ccccc5)c(=O)n4C3C2)c(OC)c1 (stereo not drawn)	17	·	·	·	·	·
COc1ccc(C(=O)N2CCc3ccccc3C2)cc1S(=O)(=O)N1CCCC1	1	-8	103	-1	1	2
COc1ccc(Br)cc1/C=N/Nc1cccc(C(=O)O)c1	22	-1	97	5	24	0
CC(C)(C)c1ccc(N2C(=O)Cc3c2nc(N)c(C#N)c3N)cc1	3	-16	98	0	6	3
CCC(=O)OC1(C)C(=O)C=C2C=C(c3ccc(C#N)cc3)OC=C2C1=O (stereo not drawn)	42*	-1	94	12	21	1
O=C(Nc1ccc(Cl)cc1Cl)c1cc2ccccc2o1	4	0	96*	-9	-5	1
CN1CCN(C/C(=C2/N=C(c3ccccc3)OC2=O)N(C)C)CC1	-2	-4	100	1	-3	4.6*
COc1ccc(-c2csc(NC(=O)c3cc(C)on3)c2C#N)cc1OC	14	-2	79*	5	0	1
Cc1ccc2c(n1)sc1c(-c3ccc(Br)cc3)c(C#N)c(N)nc12	2	-13	74*	2	11	0
Cc1ccc(C)c(S(=O)(=O)Nc2ccc3oc(C)c(C(=O)O)c3c2)c1	29	-1	85*	7	5	-1
COc1ccc(/C=N/NC(=O)c2ccco2)cc1Cn1nc(C)c([N+](=O)[O-])c1C	2	-3	-160*	1	7	2
COc1cc(/C=N/NC(=O)c2ccc(F)cc2)ccc1OC(=O)c1ccco1	0	-5	124	-2	-5	1
CCN(CC)CCN1CCN(c2cnc(C)cn2)CC1	2	-2	·	·	-4	0
O=C(NCC(c1ccco1)N1CCCC1)c1cccc(S(=O)(=O)N2CCc3ccccc32)c1 (stereo not drawn)	7	-5	112	-5	-4	0
CCCC(=O)OCC(=O)Nc1cc([N+](=O)[O-])ccc1OC	-3	-9	104	-2	-8	4.6*
O=C(CN1CC[C@@]2(O)CCCC[C@H]2[C@@H]1c1ccc(F)cc1)NCc1ccco1	-4	-3	107	1	0	0
CC[n+]1c(/C=C/N(C)c2ccccc2)oc2ccccc21	-2	-9	188	-1	-7	4.7*
O=C(NC1CCOC1=O)c1ccccc1 (stereo not drawn)	2	1	105	2	3	-1
CCC(=O)N1c2ccccc2NC2=C(C(=O)CC(c3ccco3)C2)C1c1ccco1 (stereo not drawn)	1	-4	96	1	-2	4.6*
COc1cccc(OCc2cc(C3Nc4ccccc4C(=O)N3Cc3ccco3)ccc2OC)c1 (stereo not drawn)	14	-7	107	0	31*	1
c1ccc(Nc2nc(-c3ccccc3)ns2)cc1	4	-13	58*	-6	-7	0
CC(=O)c1ccc(NC(=O)CSc2nnc(NC(=O)c3ccco3)s2)cc1	·	-2	111	2	-2	·
CCCCS(=O)CC(CS(=O)CCCC)OC(=O)c1ccc(C)cc1 (stereo not drawn)	-11	-9	45*	1	0	1
COc1ccc(Cl)cc1Cn1c(C)c(C(=O)NCc2ccc3c(c2)OCCO3)sc1=O	5	-8	·	·	4	2
SMILES	rCAG binder	bovine MsrA act	DSG3 Ab inh	DAGLB inh	NadD inh	MsrA inhibitor
COc1ccc(-c2csc(NC(=O)CSc3nnnn3C)n2)cc1OC	4	-2	99	3	-3	1
COc1ccc(C(C(=O)NC(C)(C)C)n2c(=O)c(-c3ccco3)nc3ccccc32)cc1 (stereo not drawn)	28	·	·	·	·	1
COc1ccc(CN2C(=O)CCCC2(C)c2nnnn2-c2c(C)cccc2C)cc1OC (stereo not drawn)	3	·	·	·	·	·
Cc1nc(NC(=O)/C=C/c2ccccc2)sc1C(=O)Nc1ccc(Cl)cc1	6	-2	80	11	18	2
CCOC(=O)C(=O)N/N=C(/c1ccccc1)c1ccc(OC)cc1	-5	-3	102	1	2	0
CCc1ccc(-c2cc(C(=O)NN3CCOCC3)c3ccccc3n2)cc1	-1	-5	115	-2	3	2
COC(=O)C1=C(C)N(Cc2ccccc2C(F)(F)F)C(=NCc2ccc3c(c2)OCO3)NC1c1ccc(Cl)cc1 (stereo not drawn)	5	·	·	·	·	-1
O=C(Cc1ccc2ccccc2c1)Nc1ccccc1Br	2	-3	87*	-4	4	0
CCc1ccc(C2CC3C(CN2S(=O)(=O)c2ccc(C)cc2)C(=O)CC(c2ccc(CC)cc2)N3S(=O)(=O)c2ccc(C)cc2)cc1 (stereo not drawn)	8	·	·	·	·	-1
O=C(Nc1cccc(Cl)c1)c1nc[nH]c1C(=O)NCc1ccccc1	10	-12	104	-2	7	1
CC(C)(C)NC(=O)C(c1ccc(-c2ccccc2)cc1)n1c(=O)c(-c2ccco2)nc2ccccc21 (stereo not drawn)	37*	·	·	·	·	0
Cc1ccc(C(=O)c2coc3cc([N+](=O)[O-])c(O)c([N+](=O)[O-])c23)cc1	18	-11	20*	22	3	1
Cc1cccc(C)c1OCCNC(=O)c1ccc2ccccc2n1	-6	-13	-7.3*	-20	-1	0
COc1ccc2c(c1)c(=O)oc1cc(OCC(=O)N3CCC(C)CC3)ccc12	·	-6	100	1	17	·
CCSc1ccccc1-c1nc(-c2ccncc2)no1	-2	-1	70*	-5	-6	0
CN(NC1OC(=O)c2ccccc21)c1ccc(C(F)(F)F)cc1[N+](=O)[O-] (stereo not drawn)	13	-3	84*	·	0	4
CC(=O)c1cccc(OCC(=O)N(CCC2=CCCCC2)c2c(N)n(Cc3ccccc3)c(=O)[nH]c2=O)c1	8	-1	107	11	-1	-1
CCCn1c(O)c(N=NC(=O)CNC(=O)c2cccnc2)c2ccccc21	-2	1	102	1	2	2
COc1ccc(NC(=O)c2ccc(CNc3c(NC4CCCCC4)c(=O)c3=O)cc2)c(OC)c1	6	-2	-2.5*!	5	10	0
COC(=O)c1ccc(C2NC(=S)N(c3ccccc3)C(C)=C2C(=O)Nc2ccccc2OC)cc1 (stereo not drawn)	2	-11	-8.8*	-1	10	3
Cc1cc(-c2csc(NCc3ccccc3)n2)c(C)n1C	·	-3	·	12	42*	·
COC(=O)[C@]1(C#N)CC(=O)N(c2ccccc2)[C@@H]1c1ccccc1	0	·	·	·	·	·
COc1ccc(CNCC#Cc2cccnc2)c(OC)c1	3	·	·	·	·	·
